Measurements taken from ChEMBL document CHEMBL3988442, “University of Dundee, Small-Polar-MMV Screening Library” (2021).

What follows are molecules tested against T1, Arginase-2, mitochondrial (Homo sapiens) (UniProt P78540) (assay: in vitro enzyme assay to detect the production of urea directly proportional to the activity of Arginase II). Conditions: 33.3 µM.
T1 sequence (whole entry): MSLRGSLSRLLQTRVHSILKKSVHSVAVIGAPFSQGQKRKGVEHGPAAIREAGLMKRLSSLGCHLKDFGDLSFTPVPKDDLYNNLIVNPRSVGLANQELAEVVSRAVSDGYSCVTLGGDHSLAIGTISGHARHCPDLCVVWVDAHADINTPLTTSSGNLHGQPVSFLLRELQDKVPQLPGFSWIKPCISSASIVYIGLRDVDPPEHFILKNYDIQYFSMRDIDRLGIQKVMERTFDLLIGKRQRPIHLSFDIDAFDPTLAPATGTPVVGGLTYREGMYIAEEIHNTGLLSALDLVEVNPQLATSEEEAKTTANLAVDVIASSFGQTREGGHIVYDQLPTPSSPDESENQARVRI
Assay type: functional
Parameters: scale not given: in the data most compounds retested in dose-response had high values

| Compound | Percent Effect |
| --- | --- |
| O=C(NCCNc1ncccn1)N1CCN(Cc2cccnc2)CC1 | -16% |
| CC(C)N1CCC(N2CCN(C3CCC3)CC2CCO)CC1 (stereo not given) | 20.8% |
| COc1ccc(CN2CCCC(Cn3nc(C)nc3C)C2)cc1F (stereo not given) | -1.94% |
| Cc1cnn(CCCNC(=O)N2CCCCC(N3CCCC3)C2)c1 (stereo not given) | 4.21% |
| CCn1cc(NC(=O)NCC(c2cccs2)N(C)C)cn1 (stereo not given) | -3.83% |
| c1cnn(Cc2cn3c(n2)CN(Cc2nccs2)CC3)c1 | 5.81% |
| CCc1noc(C2CCN(C(=O)CCn3nc(C)cc3C)CC2)n1 | -5.52% |
| CC(C#N)CSc1ccccc1NCC(=O)Nc1ccc(F)cc1 (stereo not given) | 1.82% |
| CCc1nc(CN2CCCC(NCc3nnc(C4CC4)o3)C2)no1 (stereo not given) | -0.632% |
| CCc1ccc(CCC(=O)N2CCOCC2c2ncon2)cc1 (stereo not given) | 3.14% |
| CC(=O)N1CCN(c2cc(C3CN(C)CCO3)nc(C)n2)CC1 (stereo not given) | -1.16% |
| CN(C)CC1CSCCCN1C(=O)Nc1ccc(C(C)(C)C)cc1 (stereo not given) | -5.81% |
| Cc1n[nH]c(C2CN(C(=O)c3ccco3)CCO2)n1 (stereo not given) | 0% |
| Clc1ccccc1C1(c2ccnc(CC3CC3)n2)CCNCC1 | -80% |
| Cc1cc2cc(C(=O)N[C@@H]3CC[C@@H](N4CCOCC4)[C@@H]3O)ccc2o1 | -0.232% |
| CC(C)c1nnc2n1CCN(CC(=O)Nc1nncs1)C2 | 5.68% |
| CCc1noc(C)c1C(=O)N1CCCC1c1c(C)nn(C)c1OC (stereo not given) | -3.42% |
| COc1cc(C)nc(N2CCN(C(=O)c3ccc[nH]3)CC2)n1 | -5.21% |
| O=C(NCc1cccnc1)C1CC(=O)N(CC2CC2)C1 (stereo not given) | -1.05% |
| Fc1ccc(CN2CCO[C@H]3[C@H](OCC4CC4)CC[C@@H]32)cc1 | -41.4% |

| Compound | Percent Effect |
| --- | --- |
| COCCN1CCC2(CCCN(C(=O)c3cnoc3C)C2)C1=O (stereo not given) | -3.19% |
| CC(C)CCN1CCNC(=O)C1CC(=O)N1CCc2sccc2C1 (stereo not given) | -15.2% |
| O=C(CN1CCCCC1Cn1cncn1)NC1CCN(C2CC2)CC1 (stereo not given) | -1.43% |
| COCCC(=O)N1CCC2(COCc3cnc(-c4ccccc4)nc32)C1 (stereo not given) | 2.56% |
| Cc1cc(CN2CCc3nn(C(C)C)c(=O)cc3C2)no1 | 0.833% |
| Cc1cccc(Cn2ccc(NS(C)(=O)=O)n2)c1 | -40% |
| CN1CCN(Cc2ccccc2CNC(=O)c2ccc(Br)cc2F)CC1 | 3.72% |
| CCCC(=O)N1CCC(O)(Cn2c(CC)nc3ccccc3c2=O)CC1 | -1.16% |
| CN(CC1(O)CCCCC1)C1CCCN(Cc2noc(C3CC3)n2)C1 (stereo not given) | -1.08% |
| Cc1ccc(N2CCCN(C(=O)C(C(C)C)n3cncn3)CC2)nn1 (stereo not given) | 2.03% |
| CCc1nnc(CNCC2CCCN2c2cccnn2)o1 (stereo not given) | -2.4% |
| Cc1cc(NC(=O)CN2CCc3nn(C)c(=O)cc3C2)on1 | 7.06% |
| CCc1c(C(=O)NCC(=O)OCC2CC2)cnn1-c1ccc(C)cc1 | 0.38% |
| Fc1ccc(CN2CCCN(Cc3cscn3)CC2)cc1 | 1.05% |
| Cc1cc(C)n(CC(=O)N2CCC(NS(C)(=O)=O)CC2)n1 | -2.3% |
| CC(=O)NCCNC(=O)CN1CCN(Cc2nccn2C)C(C)C1 (stereo not given) | 0.185% |
| CSCCCN1CCCC1c1noc(C)n1 (stereo not given) | 8.43% |
| CCn1ccnc1CN1CCC(CNC(=O)c2ccc(C)nc2)C1 (stereo not given) | -1.38% |
| CC(=O)N1CC(Cc2nccc3ccn(C)c23)C1 | 3.96% |
| NC(=O)CN1CCC(NC(=O)c2ccn(-c3cccc(F)c3)n2)CC1 | 3.97% |

These molecules were tested against T2, Proteasome subunit beta (Trypanosoma cruzi) (UniProt O96673) (assay: Trypanosoma cruzi proteasome chymotrypsin-like activity (TcProtChymo) assay.). Conditions: 9.37 µM.
T2 sequence (whole entry): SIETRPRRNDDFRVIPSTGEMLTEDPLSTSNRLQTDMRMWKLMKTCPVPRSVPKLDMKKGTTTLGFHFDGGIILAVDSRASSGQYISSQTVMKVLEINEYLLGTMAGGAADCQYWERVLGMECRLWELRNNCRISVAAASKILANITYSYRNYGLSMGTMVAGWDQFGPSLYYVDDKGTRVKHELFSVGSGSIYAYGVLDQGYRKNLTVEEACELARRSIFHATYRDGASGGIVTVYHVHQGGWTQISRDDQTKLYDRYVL
Assay type: functional
Parameters: scale not given: in the data most compounds retested in dose-response had high values

| Compound | Percent Effect |
| --- | --- |
| O=C(NCCNc1ncccn1)N1CCN(Cc2cccnc2)CC1 | 6.13% |
| CC(C)N1CCC(N2CCN(C3CCC3)CC2CCO)CC1 (stereo not given) | -1.75% |
| COc1ccc(CN2CCCC(Cn3nc(C)nc3C)C2)cc1F (stereo not given) | 0% |
| Cc1cnn(CCCNC(=O)N2CCCCC(N3CCCC3)C2)c1 (stereo not given) | 15.5% |
| CCn1cc(NC(=O)NCC(c2cccs2)N(C)C)cn1 (stereo not given) | 7.69% |
| c1cnn(Cc2cn3c(n2)CN(Cc2nccs2)CC3)c1 | 12.2% |
| CCc1noc(C2CCN(C(=O)CCn3nc(C)cc3C)CC2)n1 | 14.8% |
| CC(C#N)CSc1ccccc1NCC(=O)Nc1ccc(F)cc1 (stereo not given) | 6.39% |
| CCc1nc(CN2CCCC(NCc3nnc(C4CC4)o3)C2)no1 (stereo not given) | 10.4% |
| CCc1ccc(CCC(=O)N2CCOCC2c2ncon2)cc1 (stereo not given) | 3.05% |
| CC(=O)N1CCN(c2cc(C3CN(C)CCO3)nc(C)n2)CC1 (stereo not given) | 14.8% |
| CN(C)CC1CSCCCN1C(=O)Nc1ccc(C(C)(C)C)cc1 (stereo not given) | 1.57% |
| Cc1n[nH]c(C2CN(C(=O)c3ccco3)CCO2)n1 (stereo not given) | 4.51% |
| Clc1ccccc1C1(c2ccnc(CC3CC3)n2)CCNCC1 | 13.1% |
| Cc1cc2cc(C(=O)N[C@@H]3CC[C@@H](N4CCOCC4)[C@@H]3O)ccc2o1 | 13.4% |
| CC(C)c1nnc2n1CCN(CC(=O)Nc1nncs1)C2 | 8% |
| CCc1noc(C)c1C(=O)N1CCCC1c1c(C)nn(C)c1OC (stereo not given) | -3.03% |
| COc1cc(C)nc(N2CCN(C(=O)c3ccc[nH]3)CC2)n1 | 4.14% |
| O=C(NCc1cccnc1)C1CC(=O)N(CC2CC2)C1 (stereo not given) | 17.7% |
| Fc1ccc(CN2CCO[C@H]3[C@H](OCC4CC4)CC[C@@H]32)cc1 | 8.89% |

| Compound | Percent Effect |
| --- | --- |
| COCCN1CCC2(CCCN(C(=O)c3cnoc3C)C2)C1=O (stereo not given) | 12.2% |
| CC(C)CCN1CCNC(=O)C1CC(=O)N1CCc2sccc2C1 (stereo not given) | 1.17% |
| O=C(CN1CCCCC1Cn1cncn1)NC1CCN(C2CC2)CC1 (stereo not given) | 5.86% |
| COCCC(=O)N1CCC2(COCc3cnc(-c4ccccc4)nc32)C1 (stereo not given) | 1.15% |
| Cc1cc(CN2CCc3nn(C(C)C)c(=O)cc3C2)no1 | 14.1% |
| Cc1cccc(Cn2ccc(NS(C)(=O)=O)n2)c1 | 9.65% |
| CN1CCN(Cc2ccccc2CNC(=O)c2ccc(Br)cc2F)CC1 | 3.35% |
| CCCC(=O)N1CCC(O)(Cn2c(CC)nc3ccccc3c2=O)CC1 | 9.2% |
| CN(CC1(O)CCCCC1)C1CCCN(Cc2noc(C3CC3)n2)C1 (stereo not given) | 10.9% |
| Cc1ccc(N2CCCN(C(=O)C(C(C)C)n3cncn3)CC2)nn1 (stereo not given) | 9.16% |
| CCc1nnc(CNCC2CCCN2c2cccnn2)o1 (stereo not given) | 5.57% |
| Cc1cc(NC(=O)CN2CCc3nn(C)c(=O)cc3C2)on1 | 13.9% |
| CCc1c(C(=O)NCC(=O)OCC2CC2)cnn1-c1ccc(C)cc1 | 10.7% |
| Fc1ccc(CN2CCCN(Cc3cscn3)CC2)cc1 | 9.46% |
| Cc1cc(C)n(CC(=O)N2CCC(NS(C)(=O)=O)CC2)n1 | 8.69% |
| CC(=O)NCCNC(=O)CN1CCN(Cc2nccn2C)C(C)C1 (stereo not given) | -2.87% |
| CSCCCN1CCCC1c1noc(C)n1 (stereo not given) | 23.7% |
| CCn1ccnc1CN1CCC(CNC(=O)c2ccc(C)nc2)C1 (stereo not given) | 12% |
| CC(=O)N1CC(Cc2nccc3ccn(C)c23)C1 | 22.6% |
| NC(=O)CN1CCC(NC(=O)c2ccn(-c3cccc(F)c3)n2)CC1 | 11.1% |
